Measured values from ChEMBL document CHEMBL4513216, “Probing the Open Global Health Chemical Diversity Library for Multistage-Active Starting Points for Next-Generation Antimalarials” (ACS Infect Dis, 2020).
The whole screen tested about 68,000 compounds, of which about 2,700 (4%) showed an effect of 50% or more. The full list was thinned out, with strong results kept by preference.

system: Plasmodium berghei; experiment: Screen against P. berghei liver stage (PbLuc), transformed with Luciferase, at 2uM; assay type: functional, HepG2; conditions: tested at 2 uM

SMILES | INHIBITION
COCc1nnc(C(=O)N(C)Cc2cnc3ccccn23)o1 | 80.13%
O=C(Cc1cccs1)NCC1(O)CCc2ccccc2C1 (configuration not stated) | 24.6%
CCN(Cc1c(F)cccc1Cl)c1cc(C2CCNCC2)nc(C)n1 | 23.76%
Cc1cc(-c2cnc(N3CCCC(C)C3)nc2-c2cccnc2C)on1 (configuration not stated) | -39.75%
COCC(O)CN(C)C(=O)NCc1ccc(-c2ccn[nH]2)cc1 (configuration not stated) | -0.21%
CC(C)(C)S(=O)(=O)CCNC(=O)NCCCc1cccc(F)c1 | 26.02%
Cc1ccccc1C(CC(=O)NCc1n[nH]c(N)n1)c1ccccc1 (configuration not stated) | 28.1%
CC(C)c1nccn1C1CCCN(C(=O)c2ccsc2)C1 (configuration not stated) | -12.41%
O=C(NCc1ccncc1)N(Cc1ccccc1F)C1CC1 | 14.83%
CNC(=O)c1cccc(NCCOc2ccc(CC#N)cc2)c1C | 34.46%
CS(=O)(=O)CCNCc1ccc(OCc2ccncc2)cc1 | -117.21%
CC1(C)Cc2nc(C(C)(C)C)ncc2C(NC(=O)CN)C1 (configuration not stated) | 21.28%
O=C1C(Nc2nccn3cnnc23)CCN1c1cccc(Cl)c1 (configuration not stated) | 34.89%
O=C1NCCN(Cc2cccnc2)C1CC(=O)N1CCc2n[nH]cc2C1 (configuration not stated) | -3.25%
CCC(=O)N1CCC2(CC1)CC(CC(N)=O)c1ccc(F)cc12 (configuration not stated) | -10.13%
CN(CCc1ccncc1)C1CCCN(Cc2noc(C3CC3)n2)C1 (configuration not stated) | 22.34%
Cc1cc(=O)[nH]c(=O)n1COCCOCc1ccccc1 | 30.48%
CCNC(c1ccc(C)cc1)c1cccnc1 (configuration not stated) | -41.21%
CC(C)c1noc(CCC(=O)NC2CCS(=O)(=O)C2)n1 (configuration not stated) | 17.19%
Cc1nccn1-c1ccc(NC(=O)C2CCCN2CC2CC2)cc1 (configuration not stated) | 69.67%
CN(Cc1nc2ccccc2s1)C1CCCN(c2cccnn2)C1 (configuration not stated) | 29.39%
CN(Cc1cccc(O)c1)C(=O)c1ccc(CCC(C)(C)O)cc1 | 19.75%
COc1ccc(CNC(=O)c2ccc(Br)cn2)cc1 | 21.97%

SMILES | INHIBITION
O=C(c1cccnc1)N1CCCC2(CCN(c3ccsc3)C2=O)C1 (configuration not stated) | 18.37%
Cc1cc(CN2CCC(c3cc(Cc4ccccc4)n[nH]3)CC2)[nH]n1 | -3.32%
CNc1ncc(CN(C)C(=O)CCc2[nH]nc3c2CCCC3)cn1 | 50.57%
Cc1nnc(SCCC(=O)N(C)Cc2ccc(F)cc2Cl)[nH]1 | 52.98%
Cc1nc2ccc(C(=O)N3CCN(CCO)[C@@H]4CS(=O)(=O)C[C@@H]43)cc2o1 | -85.34%
Cn1nc(C2CCNCC2)c2c(C(=O)NC3CC3)cc(C3CC3)nc21 | 40.28%
c1ccc2nc(CN3CCCC3c3noc(C4CC4)n3)ccc2c1 (configuration not stated) | 0.74%
COCC(=O)NC(Cc1cc(N(C)C)nc(C2CC2)n1)c1ccccc1 (configuration not stated) | 7.93%
O=C(O)c1ccccc1-c1ccc(CN2CC(c3ccncn3)C2)o1 | -44.74%
Cc1nnc(CN2CCOC(c3ccc(Cl)c(Cl)c3)C2)o1 (configuration not stated) | 38.67%
O=S1(=O)c2cccnc2OC(COc2ccccc2)CN1CC1CC1 (configuration not stated) | 22.01%
CC(C)CC(C)NCCCN1CCCN(C)CC1 (configuration not stated) | 19.13%
CCN(Cc1cnc(NCc2ccccc2)nc1)C1CCS(=O)(=O)C1 (configuration not stated) | -30.2%
CN1C(=O)CCC12CCCN(C(=O)c1ccncc1F)C2 (configuration not stated) | -39.56%
Cc1cc(CN2CCc3nc(N4CCOCC4)nc(O)c3CC2)c(C)s1 | 22.84%
CNC(=O)c1nc(CN2CCOC(C(F)(F)F)C2)no1 (configuration not stated) | 65.76%
CCc1nc(CN2CCN(C(=O)c3cc(C)no3)CC2)cs1 | 36.73%
COCCN1C(=O)[C@@H]2CC[C@H]1CN(C(=O)COc1ccc(F)c(Cl)c1)C2 | 38.83%
O=C(c1cccn1Cc1cccs1)N1CCSCC1 | 69.49%
Cc1cc(C)n(C2CN(CC(O)c3ccc(C(F)(F)F)cc3)C2)n1 (configuration not stated) | 56.02%
Cc1ccccc1CNc1ccccc1OCC(=O)N1CCOCC1 | -64.94%
CN(C)C(=O)N1CCn2c(Cn3cccn3)cnc2C1 | 25.4%
O=C(C1CCCO1)N1CCc2ncnc(NC3CCC3)c2CC1 (configuration not stated) | 46.32%

SMILES | INHIBITION
CC(C)(C)c1n[nH]c(C2CN(C(=O)CCC3CC3)CCO2)n1 (configuration not stated) | 60.31%
CNC(=O)COC1COC2(CCN(c3ccc(C#N)cc3)CC2)C1 (configuration not stated) | 14.97%
COCc1ccc(C(=O)NS(=O)(=O)c2ccc3c(c2)CCC(=O)N3)cc1 | 24.36%
CCc1cc(CNC(=O)NCC(c2ccco2)N2CCCC2)[nH]n1 (configuration not stated) | 42.11%
Cc1nc[nH]c1C(=O)N1CCC2(CN(C)C(=O)O2)C1 (configuration not stated) | 36.22%
COc1ccc(F)cc1S(=O)(=O)N1CCC(OC)CC1 | 28.55%
Cc1noc(CNc2ccccc2C(=O)N2CCCC(O)C2)n1 (configuration not stated) | 74.11%
Cc1ccc(C)c(CC(=O)NC2CCCS(=O)(=O)C2)c1 (configuration not stated) | 57.75%
CC(C)(C)CN1CCC[C@H]1c1nc(-c2cncnc2N)no1 | -10.21%
N#Cc1ccc(N2CCC3(CC2)CC(Oc2cccnc2)CO3)cc1 (configuration not stated) | 38.49%
COc1c[nH]c(C(=O)Nc2nc(C)cs2)cc1=O | 79.68%
CCc1nnc2n1CCN(C(=O)c1ccc3nc(C)c(C)nc3c1)C2 | -72.78%
Cc1cc(CN2C[C@H](N3CCOCC3)[C@@H]3OCCC[C@@H]32)oc1C | -0.23%
CC(C)c1cc2c(s1)NC(c1ccccn1)NC2=O (configuration not stated) | -23.17%
CN(CC(=O)NCc1cc2ccccc2o1)S(C)(=O)=O | -3.17%
O=C(NCCCO)c1nnsc1-c1ccc(Cl)cc1 | 34.52%
CC(=O)N1CC(Cc2nccc3ccn(C)c23)C1 | 20.08%
COc1cccc(Cn2cc(C3=CCN(CC(=O)N(C)C)CC3)cn2)c1 | 57.41%
COCCN1CCOCC12CCN(c1cnccn1)CC2 | 10.71%
O=C(c1ccccn1)N1C[C@H]2CC[C@@H](C1)N(C(=O)CCN1CCCC1)C2 | -49.63%
Cc1nc(CN2CCOCC23CCN(c2ccc(C#N)cc2)CC3)cs1 | -30.38%
